Data: paper PMC7862700, “An all-to-all approach to the identification of sequence-specific readers for epigenetic DNA modifications on cytosine”

Legend:
Assay in all cases: DAPPL (digital affinity profiling via proximity ligation, sequencing); 10 mM Tris-HCl pH 7.5, 50 mM NaCl, 1 mM DTT, 4% glycerol, room temperature, 30 min; GST-TFs on glutathione beads, 16-mer random dsDNA library, 0.1% formaldehyde crosslink after washing; high values mean tight binding
Conditions in all cases: protein: recombinant; tags: N-terminal GST; dsDNA, one strand shown
FLI1 = biological target: T1, FLI1 (Homo sapiens, UniProt Q01543 1-452)
T1 sequence: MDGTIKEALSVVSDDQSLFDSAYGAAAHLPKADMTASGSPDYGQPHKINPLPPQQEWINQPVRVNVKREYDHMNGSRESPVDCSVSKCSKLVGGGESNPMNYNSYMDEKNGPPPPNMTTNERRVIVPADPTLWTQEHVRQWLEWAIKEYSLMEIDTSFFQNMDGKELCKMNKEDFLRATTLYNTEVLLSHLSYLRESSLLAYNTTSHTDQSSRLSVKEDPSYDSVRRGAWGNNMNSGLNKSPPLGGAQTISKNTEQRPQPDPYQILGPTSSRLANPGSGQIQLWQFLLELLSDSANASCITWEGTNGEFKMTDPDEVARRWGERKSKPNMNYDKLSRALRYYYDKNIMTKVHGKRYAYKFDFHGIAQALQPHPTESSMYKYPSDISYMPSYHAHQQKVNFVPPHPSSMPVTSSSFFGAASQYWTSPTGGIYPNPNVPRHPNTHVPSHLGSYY
Method in brief: (§1)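 Pools were built from human transcription factors expressed in yeast as GST fusions, captured on glutathione beads and DNA-barcoded, along with a tag-only sample. Incubation with 200 nmole of a 16-mer random double-stranded DNA library lasted 30 min at room temperature in Tris/NaCl/DTT/glycerol buffer, and was followed by washing, 0.1% formaldehyde crosslinking, proximity ligation, PCR amplification and Illumina NextSeq500 sequencing. Binding signal is the quotient of each hexamer's read frequency for a factor and its frequency for the tag-only sample.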

ELK1 = biological target: T2, ELK1 (Homo sapiens, UniProt P19419 1-428)
T2 sequence: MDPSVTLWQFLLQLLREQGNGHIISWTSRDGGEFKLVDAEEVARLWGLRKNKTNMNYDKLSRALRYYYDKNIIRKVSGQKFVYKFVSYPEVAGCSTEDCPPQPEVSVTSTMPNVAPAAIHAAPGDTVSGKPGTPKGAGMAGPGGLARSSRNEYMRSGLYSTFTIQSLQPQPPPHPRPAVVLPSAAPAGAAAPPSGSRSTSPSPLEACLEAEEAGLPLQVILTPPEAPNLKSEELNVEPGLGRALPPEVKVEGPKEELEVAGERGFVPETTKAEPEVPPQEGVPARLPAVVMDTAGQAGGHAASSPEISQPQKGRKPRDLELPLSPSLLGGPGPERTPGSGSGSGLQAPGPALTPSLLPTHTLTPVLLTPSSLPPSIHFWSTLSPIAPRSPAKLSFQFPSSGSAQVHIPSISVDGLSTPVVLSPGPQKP
Method in brief: as §1

GABPA = biological target: T3, GABPA (Homo sapiens, UniProt Q06546 1-454)
T3 sequence: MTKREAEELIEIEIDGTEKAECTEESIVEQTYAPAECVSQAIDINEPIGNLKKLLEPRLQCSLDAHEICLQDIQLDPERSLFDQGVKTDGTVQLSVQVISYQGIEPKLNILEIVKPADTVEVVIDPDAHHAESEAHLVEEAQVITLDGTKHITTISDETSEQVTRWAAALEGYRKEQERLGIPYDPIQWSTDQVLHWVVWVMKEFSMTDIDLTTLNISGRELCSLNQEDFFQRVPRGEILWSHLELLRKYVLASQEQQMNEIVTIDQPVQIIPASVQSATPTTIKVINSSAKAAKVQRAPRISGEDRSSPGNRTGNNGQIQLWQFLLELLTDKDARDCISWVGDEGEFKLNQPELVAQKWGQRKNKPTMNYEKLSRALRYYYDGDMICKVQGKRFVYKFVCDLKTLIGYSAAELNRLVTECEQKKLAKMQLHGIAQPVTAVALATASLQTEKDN
Method in brief: as §1

ERG = biological target: T4, ERG (Homo sapiens, UniProt P11308 1-479)
T4 sequence: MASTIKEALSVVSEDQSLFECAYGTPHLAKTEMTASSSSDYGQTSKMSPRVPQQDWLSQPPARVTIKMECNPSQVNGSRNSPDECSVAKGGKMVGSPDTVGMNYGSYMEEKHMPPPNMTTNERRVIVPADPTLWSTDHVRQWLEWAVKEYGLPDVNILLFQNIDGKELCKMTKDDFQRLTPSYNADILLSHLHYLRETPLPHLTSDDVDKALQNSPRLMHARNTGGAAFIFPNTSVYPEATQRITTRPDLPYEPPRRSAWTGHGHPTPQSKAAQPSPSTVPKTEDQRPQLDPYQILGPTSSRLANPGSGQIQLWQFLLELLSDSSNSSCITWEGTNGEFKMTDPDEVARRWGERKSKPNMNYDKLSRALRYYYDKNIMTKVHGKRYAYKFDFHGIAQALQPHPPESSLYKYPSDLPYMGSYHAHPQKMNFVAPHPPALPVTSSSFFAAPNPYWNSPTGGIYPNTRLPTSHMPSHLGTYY
Method in brief: as §1

ELF1 = ELF1 (Homo sapiens, UniProt P32519 1-619)
Chain of ELF1 (P32519 whole entry): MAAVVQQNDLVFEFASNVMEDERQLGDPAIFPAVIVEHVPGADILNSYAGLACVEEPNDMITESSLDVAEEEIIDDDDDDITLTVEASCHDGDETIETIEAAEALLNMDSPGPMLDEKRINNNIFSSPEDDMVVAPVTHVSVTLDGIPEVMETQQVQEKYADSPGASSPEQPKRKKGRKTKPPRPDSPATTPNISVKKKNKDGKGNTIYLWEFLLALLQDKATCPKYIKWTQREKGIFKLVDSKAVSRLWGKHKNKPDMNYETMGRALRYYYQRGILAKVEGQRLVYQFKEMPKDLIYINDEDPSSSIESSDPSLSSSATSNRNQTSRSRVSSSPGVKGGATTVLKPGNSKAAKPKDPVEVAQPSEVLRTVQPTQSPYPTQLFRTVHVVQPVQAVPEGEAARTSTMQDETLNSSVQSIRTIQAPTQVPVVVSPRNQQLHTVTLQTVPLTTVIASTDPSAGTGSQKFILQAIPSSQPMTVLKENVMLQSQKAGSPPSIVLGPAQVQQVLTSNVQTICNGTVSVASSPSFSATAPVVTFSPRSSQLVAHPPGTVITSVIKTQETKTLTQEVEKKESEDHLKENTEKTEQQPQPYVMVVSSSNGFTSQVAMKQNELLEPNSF
Method in brief: as §1

EHF = biological target: T5, EHF (Homo sapiens, UniProt Q9NZC4 1-300)
T5 sequence: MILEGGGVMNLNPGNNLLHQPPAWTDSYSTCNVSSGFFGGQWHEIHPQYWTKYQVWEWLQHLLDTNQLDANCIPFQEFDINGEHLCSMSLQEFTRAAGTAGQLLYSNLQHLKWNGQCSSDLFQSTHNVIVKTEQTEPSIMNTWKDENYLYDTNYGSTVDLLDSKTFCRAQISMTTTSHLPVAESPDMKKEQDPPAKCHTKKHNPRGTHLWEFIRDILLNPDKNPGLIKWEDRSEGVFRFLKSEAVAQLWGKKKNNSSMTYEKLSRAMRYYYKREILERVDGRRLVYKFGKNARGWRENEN
Method in brief: as §1

SPI1 = SPI1 (Homo sapiens, UniProt P17947 1-270)
Method in brief: as §1

SPIB = SPIB (Homo sapiens, UniProt Q01892 1-262)
Chain of SPIB (Q01892 whole entry): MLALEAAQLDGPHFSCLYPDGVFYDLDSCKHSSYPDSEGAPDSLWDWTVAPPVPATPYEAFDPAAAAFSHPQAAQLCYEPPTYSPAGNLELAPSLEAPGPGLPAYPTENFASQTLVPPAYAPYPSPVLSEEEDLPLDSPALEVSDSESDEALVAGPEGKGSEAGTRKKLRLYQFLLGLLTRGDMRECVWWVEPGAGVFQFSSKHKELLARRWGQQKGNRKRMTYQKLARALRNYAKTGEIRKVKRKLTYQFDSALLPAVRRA
Method in brief: as §1

ELK3 = biological target: T6, ELK3 (Homo sapiens, UniProt P41970 1-407)
T6 sequence: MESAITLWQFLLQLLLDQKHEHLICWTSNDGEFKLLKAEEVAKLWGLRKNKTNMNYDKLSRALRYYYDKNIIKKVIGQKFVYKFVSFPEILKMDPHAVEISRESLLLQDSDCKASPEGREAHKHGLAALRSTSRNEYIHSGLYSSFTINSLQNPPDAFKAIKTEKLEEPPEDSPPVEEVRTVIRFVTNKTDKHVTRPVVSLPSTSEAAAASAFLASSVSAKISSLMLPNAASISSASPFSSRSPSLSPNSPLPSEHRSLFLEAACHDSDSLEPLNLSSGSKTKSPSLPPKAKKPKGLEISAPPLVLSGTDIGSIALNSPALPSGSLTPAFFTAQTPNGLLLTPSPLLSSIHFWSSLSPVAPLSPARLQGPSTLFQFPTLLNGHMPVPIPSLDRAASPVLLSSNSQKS
Method in brief: as §1

FEV = biological target: T7, FEV (Homo sapiens, UniProt Q99581 1-238)
T7 sequence: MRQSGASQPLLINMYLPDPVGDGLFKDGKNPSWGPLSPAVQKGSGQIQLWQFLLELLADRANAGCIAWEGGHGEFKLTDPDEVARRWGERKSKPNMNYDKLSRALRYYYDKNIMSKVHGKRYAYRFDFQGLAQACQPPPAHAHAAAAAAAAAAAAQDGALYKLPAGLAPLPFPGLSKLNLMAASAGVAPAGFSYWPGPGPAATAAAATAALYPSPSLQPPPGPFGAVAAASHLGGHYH
Method in brief: as §1

ETV5 = ETV5 (Homo sapiens, UniProt P41161 1-510)
Chain of ETV5 (P41161 whole entry): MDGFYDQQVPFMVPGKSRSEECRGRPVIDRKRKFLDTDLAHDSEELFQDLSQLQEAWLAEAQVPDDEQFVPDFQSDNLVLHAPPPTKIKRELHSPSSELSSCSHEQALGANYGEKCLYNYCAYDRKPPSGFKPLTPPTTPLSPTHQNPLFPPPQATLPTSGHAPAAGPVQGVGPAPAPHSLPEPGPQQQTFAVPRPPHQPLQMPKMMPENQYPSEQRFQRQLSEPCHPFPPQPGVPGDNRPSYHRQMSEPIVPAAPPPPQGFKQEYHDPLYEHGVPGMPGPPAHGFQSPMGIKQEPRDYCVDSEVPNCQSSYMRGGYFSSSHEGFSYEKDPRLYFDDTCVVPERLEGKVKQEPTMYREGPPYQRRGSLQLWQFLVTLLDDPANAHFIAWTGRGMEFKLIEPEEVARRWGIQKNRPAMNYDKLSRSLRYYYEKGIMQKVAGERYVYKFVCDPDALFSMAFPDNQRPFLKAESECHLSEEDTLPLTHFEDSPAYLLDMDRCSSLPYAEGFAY
Method in brief: as §1

SPIC = biological target: T8, SPIC (Homo sapiens, UniProt Q8N5J4 1-248)
T8 sequence: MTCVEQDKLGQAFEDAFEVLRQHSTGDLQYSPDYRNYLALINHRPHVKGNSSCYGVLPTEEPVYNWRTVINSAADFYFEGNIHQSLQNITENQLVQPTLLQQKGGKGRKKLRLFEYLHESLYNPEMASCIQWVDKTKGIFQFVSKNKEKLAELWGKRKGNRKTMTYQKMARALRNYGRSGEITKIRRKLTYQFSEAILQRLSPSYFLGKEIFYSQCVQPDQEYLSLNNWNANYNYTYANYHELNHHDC
Method in brief: as §1

ELF4 = ELF4 (Homo sapiens, UniProt Q99607 1-663)
Chain of ELF4 (Q99607 whole entry): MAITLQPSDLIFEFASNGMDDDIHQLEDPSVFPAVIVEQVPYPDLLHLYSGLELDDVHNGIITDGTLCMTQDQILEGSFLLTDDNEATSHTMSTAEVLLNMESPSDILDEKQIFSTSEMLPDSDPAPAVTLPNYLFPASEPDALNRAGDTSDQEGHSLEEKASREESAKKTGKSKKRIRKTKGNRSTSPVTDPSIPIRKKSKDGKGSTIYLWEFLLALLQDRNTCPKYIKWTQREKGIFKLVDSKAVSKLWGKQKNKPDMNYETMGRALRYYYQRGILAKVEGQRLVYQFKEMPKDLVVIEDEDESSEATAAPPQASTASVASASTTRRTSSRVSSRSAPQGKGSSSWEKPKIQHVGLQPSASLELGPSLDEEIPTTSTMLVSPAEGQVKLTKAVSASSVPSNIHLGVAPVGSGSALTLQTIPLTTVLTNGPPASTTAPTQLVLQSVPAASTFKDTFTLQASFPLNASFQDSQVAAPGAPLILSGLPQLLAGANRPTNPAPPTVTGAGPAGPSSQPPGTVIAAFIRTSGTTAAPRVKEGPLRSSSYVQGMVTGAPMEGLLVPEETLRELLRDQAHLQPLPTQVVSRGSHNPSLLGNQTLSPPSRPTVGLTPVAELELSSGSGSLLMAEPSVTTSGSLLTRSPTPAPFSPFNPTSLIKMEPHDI
Method in brief: as §1

ELK4 = biological target: T9, ELK4 (Homo sapiens, UniProt P28324-2 1-405)
T9 sequence: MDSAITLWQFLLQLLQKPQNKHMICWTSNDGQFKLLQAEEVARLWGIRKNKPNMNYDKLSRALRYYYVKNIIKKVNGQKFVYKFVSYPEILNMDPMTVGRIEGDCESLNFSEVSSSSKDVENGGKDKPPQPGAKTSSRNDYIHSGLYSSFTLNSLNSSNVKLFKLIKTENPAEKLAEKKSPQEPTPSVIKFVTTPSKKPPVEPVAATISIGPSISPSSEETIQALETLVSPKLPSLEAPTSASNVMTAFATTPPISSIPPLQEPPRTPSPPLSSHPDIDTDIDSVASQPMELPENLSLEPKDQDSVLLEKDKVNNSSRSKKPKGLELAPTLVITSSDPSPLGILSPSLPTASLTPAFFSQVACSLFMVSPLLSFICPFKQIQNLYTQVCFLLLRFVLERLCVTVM
Method in brief: as §1

ETV2 = biological target: T10, ETV2 (Homo sapiens, UniProt O00321 1-342)
T10 sequence: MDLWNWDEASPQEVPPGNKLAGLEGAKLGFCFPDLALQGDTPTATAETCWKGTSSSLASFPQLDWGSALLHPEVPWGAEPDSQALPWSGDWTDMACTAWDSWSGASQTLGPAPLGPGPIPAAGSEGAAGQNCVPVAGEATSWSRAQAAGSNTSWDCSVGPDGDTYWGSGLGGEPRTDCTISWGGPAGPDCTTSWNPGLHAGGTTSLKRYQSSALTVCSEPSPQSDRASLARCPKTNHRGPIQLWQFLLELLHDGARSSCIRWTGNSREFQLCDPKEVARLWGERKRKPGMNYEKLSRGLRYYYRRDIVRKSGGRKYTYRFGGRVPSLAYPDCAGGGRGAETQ
Method in brief: as §1

ELF3 = biological target: T11, ELF3 (Homo sapiens, UniProt P78545 1-371)
T11 sequence: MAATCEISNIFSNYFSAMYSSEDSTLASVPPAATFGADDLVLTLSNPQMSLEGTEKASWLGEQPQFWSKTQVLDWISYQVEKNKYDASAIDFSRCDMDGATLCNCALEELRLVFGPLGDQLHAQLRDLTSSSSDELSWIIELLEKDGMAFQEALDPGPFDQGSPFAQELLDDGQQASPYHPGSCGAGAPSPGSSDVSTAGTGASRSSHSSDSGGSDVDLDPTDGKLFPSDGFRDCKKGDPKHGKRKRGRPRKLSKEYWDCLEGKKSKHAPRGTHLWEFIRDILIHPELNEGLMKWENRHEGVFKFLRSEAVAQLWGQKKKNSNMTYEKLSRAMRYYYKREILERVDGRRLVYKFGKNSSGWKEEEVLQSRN
Method in brief: as §1

ETV1 = ETV1 (Homo sapiens, UniProt P50549 1-477)
Chain of ETV1 (P50549 whole entry): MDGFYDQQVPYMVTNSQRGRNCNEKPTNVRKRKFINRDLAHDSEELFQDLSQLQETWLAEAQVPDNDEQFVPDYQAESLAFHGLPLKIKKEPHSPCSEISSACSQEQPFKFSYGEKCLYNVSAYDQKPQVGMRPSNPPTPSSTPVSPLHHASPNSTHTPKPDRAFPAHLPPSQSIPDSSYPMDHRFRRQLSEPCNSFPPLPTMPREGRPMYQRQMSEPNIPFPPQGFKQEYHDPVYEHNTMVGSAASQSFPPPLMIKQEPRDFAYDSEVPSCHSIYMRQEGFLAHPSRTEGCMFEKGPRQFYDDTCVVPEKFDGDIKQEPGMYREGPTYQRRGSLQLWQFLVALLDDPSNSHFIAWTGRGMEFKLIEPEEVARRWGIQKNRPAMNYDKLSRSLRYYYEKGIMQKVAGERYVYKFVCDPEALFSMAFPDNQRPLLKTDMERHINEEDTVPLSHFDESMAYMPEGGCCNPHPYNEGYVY
Method in brief: as §1

With TGGCAG the binding signal (FLI1) was 1.19 fold enrichment (6-mer frequency, TF over GST control), the binding signal (ELK1) was 1.09 fold enrichment (6-mer frequency, TF over GST control) and the binding signal (GABPA) was 1.07 fold enrichment (6-mer frequency, TF over GST control). The binding signal (ERG) was 1.01 fold enrichment (6-mer frequency, TF over GST control), the binding signal (ELF1) was 1.06 fold enrichment (6-mer frequency, TF over GST control) and the binding signal (EHF) was 1.11 fold enrichment (6-mer frequency, TF over GST control). The binding signal (SPI1) was 1.1 fold enrichment (6-mer frequency, TF over GST control), the binding signal (SPIB) was 1.12 fold enrichment (6-mer frequency, TF over GST control) and the binding signal (ELK3) was 1.21 fold enrichment (6-mer frequency, TF over GST control). For the same sequence, the binding signal (FEV) was 1.18 fold enrichment (6-mer frequency, TF over GST control), the binding signal (ETV5) was 1.07 fold enrichment (6-mer frequency, TF over GST control) and the binding signal (SPIC) was 1.05 fold enrichment (6-mer frequency, TF over GST control). For the same sequence, the binding signal (ELF4) was 1.02 fold enrichment (6-mer frequency, TF over GST control), the binding signal (ELK4) was 1.01 fold enrichment (6-mer frequency, TF over GST control) and the binding signal (ETV2) was 1.29 fold enrichment (6-mer frequency, TF over GST control). The binding signal (ELF3) was 1.02 fold enrichment (6-mer frequency, TF over GST control) and the binding signal (ETV1) was 1.05 fold enrichment (6-mer frequency, TF over GST control).

With GTGTTT the binding signal (FLI1) was 1.15 fold enrichment (6-mer frequency, TF over GST control), the binding signal (ELK1) was 1.19 fold enrichment (6-mer frequency, TF over GST control) and the binding signal (GABPA) was 1.08 fold enrichment (6-mer frequency, TF over GST control). For the same sequence, the binding signal (ERG) was 1.07 fold enrichment (6-mer frequency, TF over GST control), the binding signal (ELF1) was 1.16 fold enrichment (6-mer frequency, TF over GST control) and the binding signal (EHF) was 1.09 fold enrichment (6-mer frequency, TF over GST control). The binding signal (SPI1) was 1.11 fold enrichment (6-mer frequency, TF over GST control), the binding signal (SPIB) was 1.16 fold enrichment (6-mer frequency, TF over GST control) and the binding signal (ELK3) was 1.2 fold enrichment (6-mer frequency, TF over GST control). The binding signal (FEV) was 1.09 fold enrichment (6-mer frequency, TF over GST control), the binding signal (ETV5) was 1.14 fold enrichment (6-mer frequency, TF over GST control) and the binding signal (SPIC) was 1.21 fold enrichment (6-mer frequency, TF over GST control). The binding signal (ELF4) was 1.18 fold enrichment (6-mer frequency, TF over GST control), the binding signal (ELK4) was 1.11 fold enrichment (6-mer frequency, TF over GST control) and the binding signal (ETV2) was 1.02 fold enrichment (6-mer frequency, TF over GST control). For the same sequence, the binding signal (ELF3) was 1.17 fold enrichment (6-mer frequency, TF over GST control) and the binding signal (ETV1) was 1.21 fold enrichment (6-mer frequency, TF over GST control).
